# Assay results published in the supplement of paper PMC6555819.
# System: LXRb homodimer (NR concentration 270 nM)
# Test: PBM binding z-score (relative to random genomic background probes); higher = stronger binding; sequences stand for … in GC…GCGATTGACAGCGTAGAATGAAGG
# How it was run: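 Random background probes are the reference for binding z-scores. These scores derive from regression-normalized fluorescence on custom Agilent 4×180K protein-binding microarrays incubated 1 h with ligand-free nuclear receptor dimers. Binding was detected with antibodies against each partner (one per run).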
row,Sequence,PBM binding z-score
1,TCATATAGGCAAAAGGTGAAAGTCGGTGTGGTAA,-0.167
2,ATATGTAGGTTAGCTGGGGTCATTCAGACTAGGC,0.992
3,GCAACGAGGGCAAAGTTGATAGCATCTGTCGACG,-0.643
4,CCTTACGGGTCGCTCCAGGTTATAGCATCGGAGT,-0.524
5,ATGTCTAGGTAAGACTCAGTTCAGTGAAGAACGC,-0.00137
6,GATTCAGGGTCAAGGCCAGAGTACGCGTATTGAT,0.317
7,CGTCAAAGCTCAAGGTAACGTAACAGAAAGCAGC,-0.863
8,CCTATTAGTTGACCACAAGGGCAACCGAAGCTCG,0.786
9,ATATGTAGCTTAGCTGGGGTCATTCAGACTAGGC,0.639
10,CTACCAAGGTGAACAAGCTCGTTGATTACTATTC,-0.421
11,CTCGAAAGGTCGTGCTCAGGTGACTATACCAAAC,0.323
12,CGAACTAGGTCAAGAACAGTGAATCTCCGCACGC,0.0467
13,ACTATTAGGTGACTTAGGGCAACCGATACGACGC,0.261
14,TAGCCTAGGTCAAGGGCCAGTATACCACGCGAAC,-0.716
15,ACTTACGGGTCAACGAGGTTATTGCACGCGTATA,0.685
16,CGTCAAAGTTCAAGGTAACGTTACAGAAAGCAGC,1.12
17,CAATCTAGGTCACCGGAAGGTCAAAGTCCGCATG,1.92
18,CCGAGTGGGGCAAAGGTTACCATACTCAGTACGA,-0.506
19,AATAGAGGGTCACTAGGCCAGAGTAGGTACGAAT,-0.0545
20,ACCTCTAGGTAACCAAGTTCAGTGAATGCCGAAC,-0.0596

row,Sequence,PBM binding z-score
1,CGTCAAAGTTCAAGGTAACGTGACAGAAAGCAGC,0.738
2,TCTCGGAGGACACGAAGGTCAGAGCTTTCCAGAG,-1.06
3,CGAACTAGGTCACTGACAGGACAGTGAATAGTAA,-0.225
4,CATACAGGGTCAGCTAGGCCCGAGTAGGGACGGC,0.134
5,AGAATGAGGTTACCAAAGCTCAGGGAAACGCTTG,-0.341
6,ATCTCTAGGTAAAGTTCAGTGACAGATCGATAGA,1.26
7,TCGGGTAGGTTACCAATGGGGCATTCAGCTTTCT,0.113
8,TAGCCTAGGTCATTCAGGGGCCAGTAGAGAAAGC,1.16
9,ATCGAAAGGTCTTGAGGTGAGTATACAGAAAGGC,-0.0662
10,AGGATGAGGTTAAGATCAGGGAAACAGAATACAT,0.492
11,CCTCGGAGGACAACAGGAGGGCAGAGCTGCCAGA,-0.963
12,TCTGCTAGCTCAGTTGGTCAGCTAACGAGCTGCC,-0.714
13,TCTAGTTGGTCAGAGGTCACACACTCGAAATGCG,1.13
14,GCATATAAGTAATACAAGGTGAAAGTCCGATTGT,-0.122
15,TTAGCAAGGTGAAAGGTCGTTGATGCACGCCTTG,-0.713
16,AGCCAAAGTTCAGGACGAGGTAACGTAAAGCACG,0.134
17,AGAACGAGGGCATGCTGAGTTGATAGCAGAGTAG,-1.15
18,ACTATTAATTGAGACGAGGGCAACCGATAGGTTG,0.479
19,CTCGAATGGTCGGTTGAGGTGAGTATACGGATAA,-0.349
20,GCGACTGGGGCAAAGCAGGTTACCATAAGGTTGG,-1.39
